“And” between values parts separate entries of the source, which are not always exact repeats. Equal values may be shown once. About 5,800 (36%) of roughly 16,000 compounds were called active. Inconclusive results (about 23%) are left out. The call rests on the fitted dose curve; in most records, active means well fitted curve in the direction sought with a large enough effect; inconclusive means small, poorly fitted or top-dose-only effect, or effect the other way; inactive means no such curve, though single readings can be large or run the other way. Some of the results follow.
target: Cytochrome P450 2C19 (Homo sapiens) (UniProt P33261); test: Cytochrome panel assay with activity outcomes; conditions: recombinant CYP, pro-luciferin dealkylation, luminescence, p450-cyp2c19; series mostly up to 57.1 µM; activity, negative = inhibition: at the top concentration
On the % scale 0 is the no-effect control and ±100 the full control effect.

Chain of Cytochrome P450 2C19 (Homo sapiens) (P33261 whole entry, looked up): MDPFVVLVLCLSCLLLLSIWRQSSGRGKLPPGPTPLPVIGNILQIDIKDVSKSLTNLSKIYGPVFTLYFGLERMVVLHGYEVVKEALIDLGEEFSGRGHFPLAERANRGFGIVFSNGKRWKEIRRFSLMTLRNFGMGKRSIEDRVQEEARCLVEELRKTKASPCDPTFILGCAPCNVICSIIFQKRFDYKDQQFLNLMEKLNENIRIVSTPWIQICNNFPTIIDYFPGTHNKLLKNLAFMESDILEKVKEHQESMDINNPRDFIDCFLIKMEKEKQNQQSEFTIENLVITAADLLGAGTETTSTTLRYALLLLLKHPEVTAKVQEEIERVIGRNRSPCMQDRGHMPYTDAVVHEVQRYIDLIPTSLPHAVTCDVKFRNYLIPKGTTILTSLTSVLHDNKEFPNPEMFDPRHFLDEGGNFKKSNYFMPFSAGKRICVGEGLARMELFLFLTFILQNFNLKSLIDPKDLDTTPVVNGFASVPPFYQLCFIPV

| SMILES | activity, negative = inhibition | AC50 |
| --- | --- | --- |
| N#Cc1c(-c2ccc3c(c2)OCO3)ccn2nc(-c3cccc(C(F)(F)F)c3)nc12 |  | 2.51 µM (active) |
| CC(=O)NC1=NC(=O)C(C)S1 (stereo not given) | 17.4% (inactive) |  |
| O=C(O)[C@@H](Cc1c[nH]c2ccccc12)C(=O)NO | 84.7% [at 11.4 µM] (inactive) |  |
| Clc1ccc(CC[C@H](Cn2ccnc2)Sc2c(Cl)cccc2Cl)cc1 |  | 0.00251 µM (active) |
| Cc1cc(C)c(S(=O)(=O)N2CCCCC2)c(C)c1N(C)S(=O)(=O)c1ccccc1 |  | 2.51 µM (active) |
| CN(c1ccc(C(=O)NCC2CCCO2)cc1)S(=O)(=O)c1ccccc1 (stereo not given) | -9.95% (inactive) |  |
| O=S(=O)(NCc1cc(-c2ccccc2Cl)no1)c1ccc(Cl)cc1 |  | 0.0562 µM (active) |
| Cc1ccc(NC2c3ncccc3C(=O)N2Cc2ccc(F)cc2)cc1 (stereo not given) |  | 5.01 µM (active) |
| O=c1c2ccccc2c(-c2ccccc2)nn1-c1ccc(Cl)c(Cl)c1 |  | 2.51 µM (active) |
| NCCCCCc1nnc(SCc2ccccc2Cl)o1 |  | 4.47 µM (active) |
| O=C(Nc1ccn(Cc2ccccc2F)n1)c1ccc(COc2cc(Cl)ccc2Cl)o1 |  | 0.708 µM (active) |
| O=c1[nH][nH]c(C(F)(F)F)c1C=Nc1cccc(Cl)c1 | 26.9% (inactive) |  |
| c1ccc(-c2nnc(SCc3nc4ccccc4[nH]3)n2Cc2ccco2)cc1 |  | 2.51 µM (active) |
| Cc1ccc(S(=O)(=O)N[C@H]2COC(=O)CC=C[C@@H](C)[C@H]3C=C[C@H](O)[C@@H](COC(=O)CC=C[C@H]2C)O3)cc1 | 14.2% [at 11.4 µM] (inactive) and 5.29% [at 11.4 µM] (inactive) |  |
| COc1ccc2[nH]c(C(=O)c3ccccc3)cc2c1 | -19.7% (inactive) |  |
| COc1ccc2[nH]cc(CCNc3ncncc3-c3cccc(NS(C)(=O)=O)c3)c2c1 |  | 5.01 µM (active) |
| C/C(CCC(=O)OC[C@@H]1O[C@H](C#Cc2ccccc2)C=C[C@@H]1Oc1ccc(C)cc1)=N/OC[C@@H](O)COCc1ccco1 | -32.2% [at 11.4 µM] (inactive) |  |
| O=c1nc(-c2ccccc2)cc(C(F)(F)F)[nH]1 | -28.7% (inactive) |  |
| Cc1ccc(Sc2c([N+](=O)[O-])ncn2C)cc1 |  | 25.1 µM (active) |
| CCNC(=O)C/C(C)=N/NC(=O)C12CC3CC(CC(C3)C1)C2 | -11.2% (inactive) |  |

| SMILES | activity, negative = inhibition | AC50 |
| --- | --- | --- |
| CN(Cc1ccco1)c1ncnc2ccc(-c3ccc4c(c3)OCO4)cc12 |  | 0.631 µM (active) |
| CCSc1nnc(NC(=O)CSc2nc3c(cc2C#N)CCCC3)s1 |  | 2.82 µM (active) |
| Cc1nc2cnc(Nc3ccccc3)nc2n(C)c1=O | -7.31% (inactive) |  |
| Cc1ccc2c(c1)N(CCC(=O)NCc1cccnc1)C(=O)CO2 |  | 8.91 µM (active) |
| c1ccc(Nc2ncncc2-c2ccc3c(c2)OCO3)cc1 |  | 0.251 µM (active) |
| Oc1ccc(Cl)cc1C=Nc1cnc2ccccc2c1 | -4.43% [at 11.4 µM] (inactive) |  |
| Cc1cc(C)nc(Nc2n[nH]c(COc3cccc4ccccc34)n2)n1 | -11.4% (inactive) |  |
| O=C(CSCc1ccccc1)Nc1cccc(C(=O)Nc2ccccc2C(=O)O)c1 |  | 11.2 µM (active) |
| NNS(=O)(=O)c1cc(C(=O)O)cc(C(=O)O)c1 | -25.2% [at 11.4 µM] (inactive) |  |
| CCn1c(SCc2nc3ccccc3[nH]2)nnc1-c1ccc(OC)cc1 |  | 2.51 µM (active) |
| CCc1cc2cc(C)c(C)cc2nc1SCC(=O)NNC(=O)c1ccco1 | 1.63% (inactive) |  |
| Cc1cc(O)c(C(C)C)cc1NC(=O)Nc1cccc2ccccc12 |  | 0.0501 µM (active) |
| C/C(=N\NC(=O)CC1N=C(Cc2ccccc2)NNC1=O)c1ccc(Cl)cc1Cl (stereo not given) |  | 28.2 µM (active) |
| Cc1cccc(C)c1OC[C@@H](N)C(C)C |  | inactive |
| CS(=O)(=O)N1CCC[C@@]2(CCN(c3ncccn3)C2)C1 | 0.968% (inactive) |  |
| COCCn1c(=O)c(-c2ccc(F)c(F)c2)nc2cncnc21 | -37% (inactive) |  |
| CCOC(=O)c1ccc(NC(=O)CC2NCCNC2=O)cc1 (stereo not given) | 19.3% (inactive) |  |
| CO[C@@H](C(C)C)[C@@H](C)[C@@H]1OC(=O)C[C@@H]1O | 2.42% [at 11.4 µM] (inactive) |  |
| COCCNC(=O)c1ccc2c(c1)nc(C)n2-c1cc(OC)c(OC)c(OC)c1 | 0.165% (inactive) |  |
| CC(C)N(CCNC(=O)C1CCC(=O)N1Cc1ccc(F)cc1)Cc1ccccc1 (stereo not given) |  | 2.82 µM (active) |

| SMILES | activity, negative = inhibition | AC50 |
| --- | --- | --- |
| O=C(O)[C@@H]1CCCN1Cc1ccc2c(c1)OCO2 | 14.1% [at 11.4 µM] (inactive) |  |
| Cc1ccc(S(=O)(=O)Nc2ccccc2C(=O)c2ccc(C)c(C)c2)cc1 | 30.1% [at 11.4 µM] (inactive) |  |
| COc1ccccc1-n1c(SCC(=O)N2CCCC2)nc2cccnc21 |  | inactive |
| Cc1cccc(N(C)C(=S)Oc2ccc3ccccc3c2)c1 |  | 0.1 µM (active) |
| O=C(C1CCCN(S(=O)(=O)c2cccc3nsnc23)C1)N1CC=C(c2ccccc2)CC1 (stereo not given) |  | 2.51 µM (active) |
| CCOC(=O)c1sc(NS(=O)(=O)c2ccccc2)nc1C | -24.1% (inactive) |  |
| O=C(OC(C(=O)NC1CCCC1)c1ccncc1)C1=Cc2ccccc2OC1 (stereo not given) |  | 1.12 µM (active) |
| COc1ccc(-n2c(=O)c(-c3cc(F)cc(F)c3)nc3cnc(N4CCNCC4)nc32)cc1 | -25.9% (inactive) |  |
| C=CCn1c(Cc2ccc(OC)cc2)nnc1SCC(=O)c1cccc([N+](=O)[O-])c1 |  | 14.1 µM (active) |
| O=C1C2Sc3[nH]c(=O)sc3C(c3ccccc3)C2C(=O)N1c1ccc(Cl)cc1 (stereo not given) |  | 2.82 µM (active) |
| Nc1nc2c(c(=O)[nH]1)CN(CCCN1CCOCC1)CN2 | 24.4% [at 11.4 µM] (inactive) |  |
| COC(=O)c1cc(OC)c(OC)cc1NC(=S)N1CCN(C)CC1 | -13.3% (inactive) |  |
| Clc1ccccc1-c1ccc2ncnc(NCCN3CCOCC3)c2c1 | -26.1% (inactive) |  |
| COC(=O)C/C=C\[C@@H](C)[C@@H](/C=N\OCC[C@H]1C=C[C@H](OC(C)=O)[C@@H](COC(C)=O)O1)NS(=O)(=O)c1ccc(C)cc1 | -2.17% [at 11.4 µM] (inactive) |  |
| N#Cc1cccc(-c2cc(-n3ccnc3)ncn2)c1 |  | 0.158 µM (active) |
| CCn1c(CC(C)C)n[nH]c1=S | 16% (inactive) |  |
| c1cc(CSSCc2ccncc2)ccn1 |  | 1.26 µM (active) |
| O=C(CN1CCN(S(=O)(=O)c2ccccc2)CC1)NC(=O)NCc1ccccc1 | -24% (inactive) |  |
| COCC(=O)N1CCC2(CC1)CCN(c1ccccn1)CC2 |  | inactive |
| Cc1[nH]c2ccccc2c1CCNC(=O)c1ccc2c(c1[N+](=O)[O-])C(=O)c1ccccc1C2=O |  | 1.26 µM (active) |

From PubChem BioAssay AID1851 (National Center for Advancing Translational Sciences (NCATS), 2009)
